LANA-H2A inh = blocks KSHV LANA binding to histone H2A/H2B. inhibition, % (test concentration not listed). 320,000 compounds, 0.6% hits. Q9QR71. cell-free LANA-H2A/H2B peptide, fluorescence polarization; in the data active = inhibition mostly above about 10%, no sharp cut-off; inactive = mostly below about 6.7%
CR mimetic SO = yeast age-related superoxide inhibition as caloric restriction mimetic | 330,000 compounds, 0.18% hits | AID 2690 | S. cerevisiae aged cells, superoxide DHE fluorescence; active compounds read low | superoxide response (% of plate mean), % at 10 µM;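 active = superoxide response under a set limit, about three screen SD below normal, cut at about 65% in these data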;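 also: yeast aged for seven days with compound at 30 °C before DHE staining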
HIF activator = HIF pathway transcriptional activation; U2OS HRE-luciferase reporter, luminescence; normalized: DMSO 0%, desferrioxamine 100%; activation, % at 7.5 µM (by protocol); 300,000 compounds, 0.32% hits;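 active = mean activation of at least 10% of the iron chelator positive control signal, with at least half of replicates also reaching 10%; inconclusive = mean and replicate majority disagree about reaching 10%; inactive = mean and most replicates under 10%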
HDAC3 inh = inhibitors of human histone deacetylase 3 | AID 2718 | 320,000 compounds, 0.15% hits | O15379 | recombinant HDAC3, fluorogenic peptide/trypsin coupled, fluorescence | inhibition, % at 8.3 µM; in the data active = inhibition above about 26%, passing the limit was not always enough; inconclusive = no clear call, values can overlap the other calls
Target sequence (O15379 whole entry, looked up): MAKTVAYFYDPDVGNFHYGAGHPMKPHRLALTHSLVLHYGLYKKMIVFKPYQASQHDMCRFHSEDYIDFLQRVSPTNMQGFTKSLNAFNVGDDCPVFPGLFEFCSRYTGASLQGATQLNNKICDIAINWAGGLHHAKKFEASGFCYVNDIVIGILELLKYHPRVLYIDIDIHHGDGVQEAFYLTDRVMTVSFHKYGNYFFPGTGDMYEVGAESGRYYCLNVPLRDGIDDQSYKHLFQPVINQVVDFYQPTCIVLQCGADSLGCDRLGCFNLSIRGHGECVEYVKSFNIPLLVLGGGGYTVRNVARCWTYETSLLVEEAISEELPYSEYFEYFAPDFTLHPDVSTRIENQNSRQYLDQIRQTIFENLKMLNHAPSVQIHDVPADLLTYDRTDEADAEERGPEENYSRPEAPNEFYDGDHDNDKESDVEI
Hits are given with their value; 0 = inactive; ? = inconclusive; - = not tested or not shown; + = active, no number. A selection: hits, their analogues and other compounds. The true share with any hit is near 1.2%.

SMILES	LANA-H2A inh	CR mimetic SO	HIF activator	HDAC3 inh
c1ccc(COc2ccc(Nc3ncnc4nc[nH]c34)cc2)cc1	0	0	0	0
O=C(NCC(=O)N1CCN(c2ncccn2)CC1)c1cccs1	0	0	0	0
COc1ccc(-c2cc(C(F)(F)F)nc(SCCC(=O)NCc3ccccc3)n2)cc1	32.1	0	0	?
O=C(CCN1C(=O)CSc2ccccc21)Nc1ccc(OC(F)(F)F)cc1	+	0	-	0
O=C(NC(=S)N1CCN(c2ccc(F)cc2)CC1)C12CC3CC(CC(C3)C1)C2	0	0	0	0
C/C(=N\NC(=O)c1ccc(OC2OCCOC2Oc2ccc(C(=O)N/N=C(\C)c3ccncc3)cc2)cc1)c1ccncc1 (stereo unspecified)	0	0	0	?
COc1ccccc1C/C(N)=N/OC(=O)COc1cccc(C)c1C	+	0	0	0
CC(C)Oc1ccc(S(=O)(=O)N2CCOCC2)cc1NC(=O)CC1OC(=O)c2ccccc21 (stereo unspecified)	16.0	0	0	0
Nn1c(SCC(=O)Nc2ccc3c(c2)OCCO3)nncc1=O	12.9	0	0	0
O=C(CN1C(=O)CSc2ncccc21)Nc1ccccc1F	0	0	0	0
CCC(=O)c1c(NCCc2ccccc2)cc(C)oc1=O	0	0	0	0
CC(=O)NS(=O)(=O)c1ccc(NC(=O)c2oc3c(Cl)cccc3c2C)cc1	0	0	0	0
CN(C(=O)c1ccccc1C(=O)OCC(=O)c1ccccc1)c1ccccc1	30.3	0	-	0
CCCOc1ccc(-c2c(C(=O)N/N=C(\C)c3ccncc3)nnn2-c2nonc2N)cc1	0	0	0	0
CC1CCCN(S(=O)(=O)c2ccc(NC(=O)Cc3ccc(S(=O)(=O)N4CCOCC4)s3)cc2)C1 (stereo unspecified)	0	0	0	0
O=C(NCCc1ccccc1)C1CCN(c2nc3ccccc3o2)CC1	14.3	0	0	0
O=C(NCCc1ccccc1)c1cnc2n(c1=O)CCS2	12.5	0	0	?
O=C(CCc1ccccc1)Nc1ccccc1C(F)(F)F	31.7	0	0	0
CC(C)Oc1ccc(C(=O)Nc2ccc(NC(=O)c3ccco3)c(Cl)c2)cc1	0	0	0	0
COc1ccc(NC(=O)C2(S(=O)(=O)c3ccc(C)cc3)CC2)cc1OC	26	0	0	0
CCC(C)NC(=O)CCn1c(=O)c2cccn2c2ccc(F)cc21 (stereo unspecified)	0	0	0	0
CCOc1ccc(NC(=O)CCN2C(=O)CSc3ccccc32)cc1	0	0	-	0
Cc1nc2ccccc2n2c(O)c(CC(=O)O)cc12	27	0	0	0
Cc1ccc(C)c(OCCC(=O)OCC(=O)N2c3ccccc3NC(=O)C2(C)C)c1	12.3	0	-	0
Cc1cccc(C(=O)NC2CC3CCCC(C2)N3C(=O)Nc2ccccc2)c1 (stereo unspecified)	0	0	0	0
SMILES	LANA-H2A inh	CR mimetic SO	HIF activator	HDAC3 inh
O=C1C=C(c2ccc3c(c2)OCCO3)C[C@@H](c2ccc(F)cc2)C1	0	0	-	0
O=C(NCc1ccc(/C=N\NC(=O)C(=O)Nc2ccccc2Br)o1)C(=O)Nc1ccccc1	0	0	0	0
CCCc1c(C(=O)NNc2ccccc2OC)cnn1-c1ccccc1	17.8	0	0	0
CC(C)(C)OC(=O)CC[C@@H](C(=O)NCCCCCCCCCCC(=O)N1CCN(C(=O)OC(C)(C)C)CC1)n1cc(CCCCCNC(=O)OC(C)(C)C)nn1	0	0	-	0
O=C(Nc1ccccc1)c1ccccc1CCc1ccccc1	23	0	0	0
COc1ccc2c(c1)c(=O)oc1cc(O)ccc12	0	0	0	0
CN1CCN(CCNC(=O)Nc2ccccc2C(F)(F)F)CC1	17.5	0	0	0
CC(C)C1CC(CCNCc2ccc(N(C)C)cc2)(c2ccccc2)CCO1 (stereo unspecified)	7.2	0	0	0
Clc1ccc(C2=CC(c3ccco3)n3ncnc3N2)cc1 (stereo unspecified)	0	0	0	0
Cc1nonc1OCCN1CCN(c2ccccc2[N+](=O)[O-])CC1	23.2	0	0	0
COc1ccc(S(=O)(=O)N2CCCCC2)cc1NC(=O)Cc1cccs1	0	0	-	0
COc1ccc(C(=O)CCNc2ccc(F)cc2)cc1	0	0	14.2	0
C=CCNC(=S)N/N=C(\C)c1ccccn1	0	0	13.5	0
O=C(N/N=C/c1ccccc1[N+](=O)[O-])c1ccc2nc[nH]c2c1	0	0	0	96.3
O=C(NCc1nnc2c(C(F)(F)F)cc(Cl)cn12)c1ccco1	0	0	0	0
COc1cccc(NC(=O)CN(C)C(=O)C23CC4CC(CC(Cl)(C4)C2)C3)c1	42.4	0	-	0
Cc1ccc(-c2nnc(Nc3ccc(CC(N)=O)cc3)c3ccccc23)cc1S(=O)(=O)NCCO	0	0	0	0
C[C@@H](C(=O)Nc1nc2ccccc2s1)N1C(=O)C2CC=CCC2C1=O (stereo partly specified)	0	0	0	0
C=CCn1c(=S)[nH]c2cc(C(=O)NCCc3ccc(S(N)(=O)=O)cc3)ccc2c1=O	0	0	-	0
Cc1ccc(S(=O)(=O)N2[C@@H](c3ccccc3F)C(C(=O)O)=CC[C@H]2c2cccc(Cl)c2)cc1	0	0	-	0
COc1cccc(C(=O)SC2=NCCS2)c1	0	0	327.2	48.7
O=C(NCC1CCCO1)c1ccccc1NS(=O)(=O)c1cc([N+](=O)[O-])ccc1Cl (stereo unspecified)	0	0	-	0
O=C(C[n+]1ccn(CCCNP2(=O)C=C(c3ccccc3)OC(c3ccccc3)=C2)c1)c1cccs1	0	0	101	0
O=C(NC1CCCCCCC1)C1CCN(c2nc3ccccc3o2)CC1	0	0	0	0
COc1ccc(C(=O)n2nnc3ccccc32)cc1OC	0	0	-	69.6
SMILES	LANA-H2A inh	CR mimetic SO	HIF activator	HDAC3 inh
Cc1ccccc1NS(=O)(=O)c1ccc(C(=O)N(C)CC(=O)Nc2ccccc2Br)cc1	0	0	-	0
Cc1ccc2c(c1)N(C(C)C(=O)NCc1ccccn1)C(=O)CO2 (stereo unspecified)	0	0	0	0
CC(NC(=O)c1cc(COc2c(F)cccc2F)on1)c1cnn(-c2ccccc2)c1 (stereo unspecified)	47	0	0	0
CCC(=O)n1nc(-c2cccnc2)nc1NCc1ccc(F)cc1	0	0	0	29
O=C(c1cccnc1)N1N=C(C2CC2)CC1(O)C(F)(F)F (stereo unspecified)	11	0	0	-
O=C(NCc1cccc(C(F)(F)F)c1)c1cc(-c2ccccc2)nn1CC1CC(c2cccnc2)=NO1 (stereo unspecified)	0	-	0	0
O=C(c1ccccc1)c1cc2ccc(O)cc2oc1=O	41	0	0	0
CCN(CC)c1ccc(/C=N/NC(=O)c2cccc(S(=O)(=O)Nc3ccccc3OC)c2)c(O)c1	0	0	91.5	0
Cc1cc(=O)oc2cc(OCC(=O)NCCN3CCOCC3)ccc12	0	0	0	0
COc1ccc(C(=O)N/N=C\c2coc3ccccc3c2=O)cc1	0	0	0	89
O=C1CCN2C=Nc3cccc4ccc1c2c34	114	0	0	0
Cc1ccc2c(c1)N(C(C)C(=O)NCc1cccs1)C(=O)CO2 (stereo unspecified)	20	0	0	0
